In the library only some 2.9% were active in any assay of this set; here they are far more common.
D3 ag – agonists of human D3 dopamine receptor; P35462; D3R DiscoveRx beta-arrestin cells, luminescence, 90 min; max activation, %; 0.58% of 410,000 active; in the data active = max activation above about 30%
Target sequence (P35462 whole entry, looked up): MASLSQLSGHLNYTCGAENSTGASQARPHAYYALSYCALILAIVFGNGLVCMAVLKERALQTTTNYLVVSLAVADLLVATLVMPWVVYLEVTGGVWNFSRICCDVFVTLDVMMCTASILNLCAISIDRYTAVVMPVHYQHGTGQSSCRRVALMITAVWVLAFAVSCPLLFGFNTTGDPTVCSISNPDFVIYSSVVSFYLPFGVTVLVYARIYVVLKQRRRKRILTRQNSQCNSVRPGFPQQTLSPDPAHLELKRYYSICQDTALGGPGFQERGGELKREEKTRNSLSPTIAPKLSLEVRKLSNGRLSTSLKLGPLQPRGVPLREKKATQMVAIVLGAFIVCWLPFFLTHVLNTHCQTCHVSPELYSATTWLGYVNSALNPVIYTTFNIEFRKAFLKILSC
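Agonist-mode cell screen: cells plated at 1500/well and incubated overnight at 37 °C, then exposed to library compounds for 90 min at 37 °C. Detection reagent was added for 30–60 min at room temperature, and luminescence was read.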
DRD3 antagonist – D3 dopamine receptor (human) antagonism. D3R cells, DiscoveRx beta-arrestin luminescence, antagonist mode; hits give low values. max response, negative = inhibition, %. P35462. 2.5% of 360,000 active; in the data active = max response below about -50%; inconclusive = no clear call, values can overlap the other calls
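Cells plated overnight at 1500 cells/well, then exposed to library compounds with dopamine controls for 90 minutes at 37 degrees C. DiscoveRx reagent added for 30–60 minutes at room temperature; luminescence read, quantitative HTS format.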
TSHR antagonist – human thyrotropin receptor antagonism; AID 504810; TSHR-expressing cells, TSH-stimulated cAMP HTRF, 2 h; hits give low values; activity change, negative = inhibition, % at 11.5 µM; 0.2% of 330,000 active;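 active = activity change below a set negative limit, meaning inhibition stronger than a set level, cut at about -70% in these data; inconclusive = activity change between two set negative limits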
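Inhibition of cAMP made by TSHR-expressing cells under TSH stimulation (4nM final, EC80; 2 h, 37 deg C) is quantified with a one-step lysis HTRF kit, anti-cAMP cryptate versus cAMP-d2.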
B2AR arrestin – beta2AR (human) beta-arrestin recruitment activity | P07550 | beta-arrestin recruitment to beta2AR, cell-based reporter | Potency, µM (doses to about 46.1 µM), hits mostly activators | 0.02% of 330,000 active | AID 492947; active = well fitted activation curve with a large enough effect; inconclusive = small, poorly fitted or top-dose-only effect; also: nearly all actives have a fitted effect of over 65% in size
Hits are given with their value; . = inactive; ? = inconclusive; / = no result given.

SMILES | D3 ag | DRD3 antagonist | TSHR antagonist | B2AR arrestin
COC(=O)[C@H](C)NC(=O)Nc1cccc(Br)c1 | 84 | . | . | .
O=[N+]([O-])c1cccc2nc(-c3ccccc3)c(-c3ccccc3)nc12 | . | . | . | .
Cc1ccc(-n2ncc3c(N(C)Cc4ccccc4)ncnc32)cc1 | . | / | / | /
COc1ccc(Cl)cc1NC(=O)COC(=O)CC(C)(C)CC1=NS(=O)(=O)c2ccccc2N1 | . | / | / | /
O=C(c1ccccc1Cl)N1c2ncnn2C2(CCCCC2)[C@@H]2CCCC[C@@H]21 | . | / | / | /
CCC1CCCCN1C/C=C/c1ccccc1[N+](=O)[O-] (stereo not given) | . | -55 | . | .
CC(C)C(c1nnnn1C(C)(C)C)N1CCOCC1 (stereo not given) | . | -61.0 | . | .
Cc1ccc(CCNC(=O)c2ccc(Nc3nc4ccccc4n4nnnc34)cc2)cc1 | . | / | / | /
Cc1cc2nc(N3C(=O)CNC3=S)sc2cc1C | . | -67 | . | .
CN(CCc1ccccn1)Cc1ccc(Cl)c(Cl)c1 | . | -51 | . | .
O=C(NCCN1CCN(c2ccccc2F)CC1)C1c2ccccc2C(=O)N2CCc3ccccc3C12 (stereo not given) | . | -57 | . | .
COc1ccc(C(CNC(=O)Cc2c(F)cccc2Cl)N2CCCCC2)cc1 (stereo not given) | . | -111.1 | . | .
Cc1c(C(=O)N2CCCC2)sc(NC(=O)c2ccc(Cl)cc2)c1C#N | . | -55 | . | .
CCC(C)c1ccc(NC(=S)Nc2ccc(OC)cc2C)cc1 (stereo not given) | . | -133 | . | .
Cc1ccc(C(=O)COC(=O)COc2ccccc2[N+](=O)[O-])s1 | . | . | . | .
CCC(C(=O)N1CCN(c2cc(Cl)ccc2C)CC1)n1nc(C)n2c(cc3occc32)c1=O (stereo not given) | . | / | / | /
Cc1ccc(F)c(C(=O)N2CCCC(C)(C(=O)NS(=O)(=O)C3CC3)C2)c1F (stereo not given) | . | . | / | /
Cc1ccc(S(=O)(=O)N2CCOCC2)cc1NC(=O)CSc1ncccn1 | . | . | . | .
COc1ccc2cc1Oc1cc3c(cc1OC)CC[N+](C)(C)[C@H]3Cc1ccc(cc1)Oc1c(OC)c(OC)cc3c1[C@@H](C2)[N+](C)(C)CC3 | . | / | / | /
O=C(Nc1cccnc1)c1cc(-c2cccnc2)nc2ccc(Br)cc12 | 55.2 | . | . | .
O=C(Nc1cccc(C(F)(F)F)c1)c1ccc2sc([C@@H]3O[C@H](CO)[C@H](O)[C@H](O)[C@H]3O)nc2c1 | . | . | / | /
CN1CCN(C(=S)SCC(=O)N2CCCc3ccccc32)CC1 | . | -61 | . | .
CC(C)(C)Cc1c(-c2cccc(Cl)c2)nc2ccc(Br)cn12 | . | -108.5 | / | /
CC1(C)CC(=O)C(C=Nc2cccnc2/N=C/C2=C(O)CC(C)(C)CC2=O)=C(O)C1 | . | -143 | . | .
C/C(=N\NS(=O)(=O)c1ccc(C)c([N+](=O)[O-])c1)c1cc2ccccc2o1 | . | -70 | . | .
SMILES | D3 ag | DRD3 antagonist | TSHR antagonist | B2AR arrestin
Cc1c(N)nc(C(CC(N)=O)NCC(N)C(N)=O)nc1C(=O)NC(C(=O)NC(C)C(O)C(C)C(=O)NC(C(=O)NCCc1nc(-c2nc(C(=O)NCCCN[C@@H](C)c3ccccc3)cs2)cs1)C(C)O)C(O[C@@H]1O[C@@H](CO)[C@@H](O)[C@H](O)[C@@H]1O[C@H]1O[C@H](CO)[C@@H](O)[C@H](OC(N)=O)[C@@H]1O)c1cnc[nH]1 (stereo not given in full) | . | / | / | /
O=C1OC(c2ccccc2)=NC12CC2c1ccc(Cl)cc1 (stereo not given) | . | -73 | . | .
NS(=O)(=O)c1ccc(CCNC/C=C/c2ccccc2)cc1 | . | -71 | . | .
Cc1ccc(NC(=O)Cn2c(=O)c3cc(Cl)ccc3n3nncc23)cc1 | . | / | / | /
O=C(NCc1ccc2c(c1)OCO2)c1ccc(Br)cc1 | 47.0 | . | . | .
CN1CCN(C2=Cc3ccccc3Sc3cc(F)c(F)cc32)CC1 | . | -62 | . | .
COc1ccc(CCNC(=O)c2cc(C(=O)c3cc(Cl)ccc3O)cn(CCc3ccc(OC)cc3)c2=O)cc1 | . | . | . | .
CC(/C=N/Nc1nc(N2CCCCC2)nc(N2CCCCC2)n1)=C\c1ccccc1 | 39 | . | . | .
Cc1ccc(NC(=O)c2ccc3oc(=O)c(S(=O)(=O)c4ccccc4)cc3c2)cc1C | . | / | / | /
COc1ccc2ccccc2c1CN1CCN(Cc2ccccc2)CC1 | . | -71 | . | .
CCOC(=O)C1(CC2CCCCO2)CCN(Cc2ccc(OC)cc2F)CC1 (stereo not given) | . | -66.8 | . | .
COc1ccc(-c2cc3nc(NCC4CCCCC4)n(C)c(=O)c3s2)cc1OC | 36.9 | . | / | /
CC(=O)Nc1ccc(C(=O)Nc2nc(-c3ccccn3)cs2)cc1 | . | -56.2 | . | .
COc1ccccc1CNC(=O)c1ccc2c(c1)nc(C)n2-c1cccc(C)c1 | . | / | / | /
COc1ccc(CNC(=O)[C@H](C)NC(=O)C2CCN(C(=O)[C@@H](N)CCSC)CC2)cc1 | . | . | . | .
COc1cc(O)c(C(CCN2CCCC(C)C2)c2ccc3c(c2)OCO3)c(OC)c1 (stereo not given) | . | -68 | . | .
Cc1cccc(N2CCN(CC(O)COc3ccc(Cl)cc3)CC2)c1 (stereo not given) | . | -80 | . | .
O=C(NCCOc1ccccc1)c1ccccc1Cl | . | . | . | .
CCOC(=O)CSc1nc2ccc(NC(=O)c3ccccc3F)cc2s1 | . | / | / | /
Cc1ccc(CN2CC[C@H]3C=CCc4cccc(c43)C2)cc1 | . | -123 | . | .
COc1cccc(N(C(=O)c2ccco2)c2nc(-c3sc(NC(=O)c4ccco4)nc3C)cs2)c1 | 32.1 | . | . | .
COc1cccc(Nc2nc(C(N)Cc3ccc(F)cc3)cs2)n1 (stereo not given) | . | . | / | /
O=S1(=O)CC(N2CCCCC2)CN1Cc1cn(Cc2ccc(F)cc2)nn1 (stereo not given) | . | . | / | /
COc1ccccc1N1CCN(C(c2ccc(N(C)C)cc2)c2nnnn2CCc2ccccc2)CC1 (stereo not given) | . | -51 | . | .
Cc1cn2c(=O)c(S(=O)(=O)Nc3ccc(N4CCOCC4)cc3)c(C)nc2s1 | . | / | / | /
SMILES | D3 ag | DRD3 antagonist | TSHR antagonist | B2AR arrestin
COc1ccc(NC(=O)c2csnn2)cc1Cl | . | / | / | /
O=C(Nc1ccc(Oc2ccccc2)cc1)c1csc([C@@H]2O[C@H](CO)[C@H](O)[C@H](O)[C@H]2O)n1 | . | -92 | / | /
CSc1cccc(NC(=O)Cn2ncn3c(cc4ccccc43)c2=O)c1 | . | / | / | /
CC(C)(C)OC(=O)N(Cc1ccccc1)Cc1ccc(OCc2cccc(NC(=O)C3CC3)c2)cc1 | 65 | . | / | /
COc1ccccc1Nc1nc(-c2sc(NC(=O)c3ccco3)nc2C)cs1 | . | . | . | .
CSc1ccc(CN2CCC(C)(Oc3ccc(CC#N)cc3)C2)cc1 (stereo not given) | . | . | / | /
CCOC(=O)C1CCCN(Cc2ccc(O)c(OC)c2)C1 (stereo not given) | . | ? | . | .
CCc1nnc(SCC(=O)Nc2cc(Cl)c(OC)cc2OC)c2cc3oc(C)cc3n12 | . | / | / | /
COC(=O)C1=C(C(=O)c2ccccc2)C(c2cccs2)n2nnnc2N1 (stereo not given) | . | -60 | . | .
CCCc1cc(C(=O)NNC(=S)NCC)c2ccccc2n1 | . | -56.2 | . | .
Cc1sc(NC(=O)CCl)c(C(=O)c2ccccc2)c1C | . | -66.3 | . | .
